Reference: the supplement of paper PMC11732987, “Enantioselective OTUD7B fragment discovery through chemoproteomics screening and high-throughput optimisation” (Communications Chemistry, 2025)

What was measured:
Assay in all cases: log2 ratio of Biotin-Ahx-Ub-VS probe labelling (fragment/DMSO); higher = less target engagement (more negative = stronger competition), active = hit call of the paper (q ≤ 0.05, log2 ratio ≤ -1)
Settings in all cases: compound concentration: 200 uM; treatment time: 3 h
USP34 = USP34 (UniProt Q70CQ2)
Sequence of USP34 (Q70CQ2 whole entry, the tested form may be a part): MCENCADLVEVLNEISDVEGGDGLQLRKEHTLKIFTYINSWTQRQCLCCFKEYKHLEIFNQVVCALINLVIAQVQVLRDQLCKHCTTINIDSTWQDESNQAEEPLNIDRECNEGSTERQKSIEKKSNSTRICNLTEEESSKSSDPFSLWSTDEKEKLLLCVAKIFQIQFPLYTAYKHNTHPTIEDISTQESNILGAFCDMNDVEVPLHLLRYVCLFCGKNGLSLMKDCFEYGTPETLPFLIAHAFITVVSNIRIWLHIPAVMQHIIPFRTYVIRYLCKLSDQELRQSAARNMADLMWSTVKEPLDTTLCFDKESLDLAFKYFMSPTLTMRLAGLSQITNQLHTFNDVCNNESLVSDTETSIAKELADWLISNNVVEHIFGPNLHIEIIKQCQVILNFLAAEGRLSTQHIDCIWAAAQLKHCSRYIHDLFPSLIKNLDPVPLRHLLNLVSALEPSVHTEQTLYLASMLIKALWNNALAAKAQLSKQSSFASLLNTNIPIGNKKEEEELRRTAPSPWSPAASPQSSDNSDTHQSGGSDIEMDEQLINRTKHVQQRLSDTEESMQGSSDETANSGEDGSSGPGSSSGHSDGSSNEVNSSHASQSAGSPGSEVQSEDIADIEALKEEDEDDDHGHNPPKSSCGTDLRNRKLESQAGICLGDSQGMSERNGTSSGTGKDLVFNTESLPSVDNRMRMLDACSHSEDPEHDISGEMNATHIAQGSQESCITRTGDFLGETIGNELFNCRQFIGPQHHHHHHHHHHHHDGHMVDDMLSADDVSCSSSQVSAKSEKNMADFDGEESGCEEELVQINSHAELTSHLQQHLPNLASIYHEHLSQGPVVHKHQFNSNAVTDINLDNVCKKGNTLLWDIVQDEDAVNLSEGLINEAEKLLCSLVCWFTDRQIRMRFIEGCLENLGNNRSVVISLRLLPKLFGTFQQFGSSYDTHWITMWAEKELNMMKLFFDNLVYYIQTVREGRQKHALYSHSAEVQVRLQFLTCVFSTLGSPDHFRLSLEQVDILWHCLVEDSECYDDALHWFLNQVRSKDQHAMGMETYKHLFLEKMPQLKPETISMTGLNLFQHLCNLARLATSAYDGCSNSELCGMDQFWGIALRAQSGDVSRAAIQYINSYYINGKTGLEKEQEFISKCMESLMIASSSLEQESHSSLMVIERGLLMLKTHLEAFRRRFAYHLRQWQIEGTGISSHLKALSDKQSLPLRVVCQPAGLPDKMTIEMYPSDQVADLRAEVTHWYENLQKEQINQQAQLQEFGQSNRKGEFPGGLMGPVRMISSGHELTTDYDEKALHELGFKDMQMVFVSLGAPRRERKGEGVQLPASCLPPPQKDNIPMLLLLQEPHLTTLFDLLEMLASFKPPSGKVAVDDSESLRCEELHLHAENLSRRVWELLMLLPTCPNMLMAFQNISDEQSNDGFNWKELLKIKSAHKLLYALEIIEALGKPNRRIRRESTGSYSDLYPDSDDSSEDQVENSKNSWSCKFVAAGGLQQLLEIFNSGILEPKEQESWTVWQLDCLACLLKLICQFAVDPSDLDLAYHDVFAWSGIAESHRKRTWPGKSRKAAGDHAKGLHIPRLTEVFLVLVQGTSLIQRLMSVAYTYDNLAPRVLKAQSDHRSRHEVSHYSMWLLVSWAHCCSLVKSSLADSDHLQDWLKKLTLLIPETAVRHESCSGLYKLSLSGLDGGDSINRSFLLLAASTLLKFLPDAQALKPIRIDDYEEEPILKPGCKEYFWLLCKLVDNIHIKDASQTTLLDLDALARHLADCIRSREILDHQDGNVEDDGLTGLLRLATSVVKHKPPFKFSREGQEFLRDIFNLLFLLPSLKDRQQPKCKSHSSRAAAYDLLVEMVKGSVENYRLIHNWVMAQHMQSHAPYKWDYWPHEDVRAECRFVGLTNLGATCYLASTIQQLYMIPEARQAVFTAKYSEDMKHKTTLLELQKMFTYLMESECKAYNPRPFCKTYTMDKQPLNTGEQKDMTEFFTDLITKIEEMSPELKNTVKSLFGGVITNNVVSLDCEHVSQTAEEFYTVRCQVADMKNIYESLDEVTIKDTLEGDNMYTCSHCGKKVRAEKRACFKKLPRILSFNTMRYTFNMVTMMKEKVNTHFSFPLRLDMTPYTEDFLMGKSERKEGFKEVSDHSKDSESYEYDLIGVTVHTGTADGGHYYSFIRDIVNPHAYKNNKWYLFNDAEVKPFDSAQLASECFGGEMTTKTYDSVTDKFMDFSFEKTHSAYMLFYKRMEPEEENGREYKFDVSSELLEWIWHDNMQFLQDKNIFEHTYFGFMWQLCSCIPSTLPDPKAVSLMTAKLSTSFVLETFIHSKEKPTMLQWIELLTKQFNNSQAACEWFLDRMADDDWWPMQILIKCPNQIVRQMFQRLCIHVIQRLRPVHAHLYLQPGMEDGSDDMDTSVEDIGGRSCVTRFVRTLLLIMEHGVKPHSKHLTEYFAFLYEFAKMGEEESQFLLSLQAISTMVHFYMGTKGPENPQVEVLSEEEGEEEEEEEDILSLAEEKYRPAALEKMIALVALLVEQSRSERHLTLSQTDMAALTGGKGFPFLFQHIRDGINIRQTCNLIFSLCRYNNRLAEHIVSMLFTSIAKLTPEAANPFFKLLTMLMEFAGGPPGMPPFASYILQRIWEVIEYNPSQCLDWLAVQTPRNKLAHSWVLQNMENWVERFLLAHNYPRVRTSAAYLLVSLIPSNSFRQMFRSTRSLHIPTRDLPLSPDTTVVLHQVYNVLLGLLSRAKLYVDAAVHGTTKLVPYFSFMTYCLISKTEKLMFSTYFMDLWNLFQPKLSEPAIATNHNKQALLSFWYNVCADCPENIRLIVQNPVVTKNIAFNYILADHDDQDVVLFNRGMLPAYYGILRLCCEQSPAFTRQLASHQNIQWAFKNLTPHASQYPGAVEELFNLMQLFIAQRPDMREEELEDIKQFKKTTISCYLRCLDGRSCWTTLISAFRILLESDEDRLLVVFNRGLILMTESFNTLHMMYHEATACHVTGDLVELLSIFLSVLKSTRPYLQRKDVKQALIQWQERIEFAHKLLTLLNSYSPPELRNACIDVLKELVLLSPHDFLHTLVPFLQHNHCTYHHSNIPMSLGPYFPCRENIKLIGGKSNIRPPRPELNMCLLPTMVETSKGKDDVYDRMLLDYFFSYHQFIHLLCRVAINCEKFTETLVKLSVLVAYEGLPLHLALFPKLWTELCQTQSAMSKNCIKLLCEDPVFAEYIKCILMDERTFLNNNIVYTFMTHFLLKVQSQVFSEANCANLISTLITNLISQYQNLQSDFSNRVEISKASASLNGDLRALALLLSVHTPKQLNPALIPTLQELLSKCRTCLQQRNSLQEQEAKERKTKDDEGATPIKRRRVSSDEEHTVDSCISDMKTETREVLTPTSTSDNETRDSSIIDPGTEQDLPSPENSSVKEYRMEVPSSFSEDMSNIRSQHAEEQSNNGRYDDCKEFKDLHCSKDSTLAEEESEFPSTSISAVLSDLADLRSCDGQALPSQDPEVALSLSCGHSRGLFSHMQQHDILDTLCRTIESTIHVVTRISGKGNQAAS
Method in brief: (§1)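 The table lists average log2 ratios of fragment over vehicle, from an unpaired t-test on global-median-normalised Spectronaut label-free quantities. Proteins with ≥2 unique peptides were used. Samples were HEK293T lysate (495 µg) treated in triplicate with fragment at 200 µM or vehicle for 3 h, then with Biotin-Ahx-Ub-VS (0.5 µM final) for 1 h, with labelled DUBs NeutrAvidin-enriched and run by diaPASEF LC-MS/MS.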

USP36 = biological target: T1, USP36 (UniProt Q9P275)
T1 sequence (whole entry): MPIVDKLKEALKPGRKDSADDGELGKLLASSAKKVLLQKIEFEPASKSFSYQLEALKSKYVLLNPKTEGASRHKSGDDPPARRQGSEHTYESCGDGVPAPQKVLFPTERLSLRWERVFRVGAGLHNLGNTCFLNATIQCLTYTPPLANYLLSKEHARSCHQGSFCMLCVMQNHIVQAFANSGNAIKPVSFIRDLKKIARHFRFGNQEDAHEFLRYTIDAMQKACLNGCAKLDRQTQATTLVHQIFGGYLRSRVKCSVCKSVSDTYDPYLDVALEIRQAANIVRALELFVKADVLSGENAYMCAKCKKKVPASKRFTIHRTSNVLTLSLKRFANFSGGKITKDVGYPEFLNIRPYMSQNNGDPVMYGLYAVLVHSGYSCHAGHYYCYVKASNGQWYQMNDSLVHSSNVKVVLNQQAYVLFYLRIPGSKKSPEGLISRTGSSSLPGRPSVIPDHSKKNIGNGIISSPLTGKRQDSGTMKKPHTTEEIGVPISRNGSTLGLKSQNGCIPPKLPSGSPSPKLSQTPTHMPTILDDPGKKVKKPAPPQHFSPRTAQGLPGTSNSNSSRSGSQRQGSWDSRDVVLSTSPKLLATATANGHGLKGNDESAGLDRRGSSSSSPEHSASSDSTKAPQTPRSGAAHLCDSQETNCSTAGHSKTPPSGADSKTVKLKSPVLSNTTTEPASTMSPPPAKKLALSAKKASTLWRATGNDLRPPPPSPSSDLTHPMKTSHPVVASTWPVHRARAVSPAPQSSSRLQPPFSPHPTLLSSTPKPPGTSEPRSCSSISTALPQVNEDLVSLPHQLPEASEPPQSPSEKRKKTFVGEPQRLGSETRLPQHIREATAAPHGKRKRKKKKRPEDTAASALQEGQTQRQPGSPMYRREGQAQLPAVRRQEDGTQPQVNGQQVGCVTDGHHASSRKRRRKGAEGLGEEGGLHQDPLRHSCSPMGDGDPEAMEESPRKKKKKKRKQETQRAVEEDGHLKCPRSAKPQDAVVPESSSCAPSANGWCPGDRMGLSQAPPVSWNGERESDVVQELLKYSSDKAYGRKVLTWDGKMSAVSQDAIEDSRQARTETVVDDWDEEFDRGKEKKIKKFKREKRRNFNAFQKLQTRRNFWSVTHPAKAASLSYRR
Method in brief: as §1

USP38 = biological target: T2, USP38 (UniProt Q8NB14)
T2 sequence (whole entry): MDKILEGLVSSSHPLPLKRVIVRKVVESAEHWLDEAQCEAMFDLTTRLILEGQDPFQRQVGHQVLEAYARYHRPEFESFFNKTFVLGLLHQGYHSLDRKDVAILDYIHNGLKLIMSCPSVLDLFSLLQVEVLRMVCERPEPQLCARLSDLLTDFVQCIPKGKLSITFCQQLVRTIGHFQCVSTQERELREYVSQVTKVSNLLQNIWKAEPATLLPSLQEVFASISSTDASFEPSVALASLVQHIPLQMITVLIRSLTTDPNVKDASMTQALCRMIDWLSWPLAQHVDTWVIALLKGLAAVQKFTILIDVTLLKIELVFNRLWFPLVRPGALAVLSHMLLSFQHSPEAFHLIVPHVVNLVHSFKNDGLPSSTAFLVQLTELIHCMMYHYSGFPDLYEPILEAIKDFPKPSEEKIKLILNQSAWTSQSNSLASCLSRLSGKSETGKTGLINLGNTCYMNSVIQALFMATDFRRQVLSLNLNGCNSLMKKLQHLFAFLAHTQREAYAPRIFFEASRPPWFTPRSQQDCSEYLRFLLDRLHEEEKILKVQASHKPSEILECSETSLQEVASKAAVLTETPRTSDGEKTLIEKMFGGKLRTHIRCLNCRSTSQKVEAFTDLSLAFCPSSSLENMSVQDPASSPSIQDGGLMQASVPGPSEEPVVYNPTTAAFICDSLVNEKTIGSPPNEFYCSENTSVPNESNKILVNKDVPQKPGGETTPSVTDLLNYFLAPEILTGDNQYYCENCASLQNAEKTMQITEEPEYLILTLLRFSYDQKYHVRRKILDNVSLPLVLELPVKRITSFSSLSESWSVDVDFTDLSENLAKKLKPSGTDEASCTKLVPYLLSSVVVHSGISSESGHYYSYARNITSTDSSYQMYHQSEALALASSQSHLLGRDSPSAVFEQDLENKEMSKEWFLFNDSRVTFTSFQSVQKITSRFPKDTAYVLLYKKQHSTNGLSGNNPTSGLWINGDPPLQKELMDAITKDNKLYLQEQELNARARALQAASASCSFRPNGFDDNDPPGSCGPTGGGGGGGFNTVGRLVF
Method in brief: as §1

USP39 = biological target: T3, USP39 (UniProt Q53GS9)
T3 sequence (whole entry): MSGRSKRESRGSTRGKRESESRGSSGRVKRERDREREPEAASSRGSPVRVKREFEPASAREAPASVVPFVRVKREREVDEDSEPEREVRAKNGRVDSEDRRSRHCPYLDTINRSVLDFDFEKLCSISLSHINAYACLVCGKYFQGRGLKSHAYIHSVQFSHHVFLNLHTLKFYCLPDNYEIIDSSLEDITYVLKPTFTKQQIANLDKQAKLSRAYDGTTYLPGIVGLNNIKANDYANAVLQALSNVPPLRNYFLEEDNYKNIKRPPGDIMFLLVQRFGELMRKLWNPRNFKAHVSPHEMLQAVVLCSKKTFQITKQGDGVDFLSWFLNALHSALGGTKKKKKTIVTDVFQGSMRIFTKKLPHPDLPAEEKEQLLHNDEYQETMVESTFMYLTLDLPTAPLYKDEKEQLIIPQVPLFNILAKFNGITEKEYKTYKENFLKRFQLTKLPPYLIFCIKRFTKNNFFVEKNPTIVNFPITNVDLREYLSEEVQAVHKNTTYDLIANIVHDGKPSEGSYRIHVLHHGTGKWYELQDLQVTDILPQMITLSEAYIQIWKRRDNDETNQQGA
Method in brief: as §1

USP4 = biological target: T4, USP4 (UniProt Q13107)
T4 sequence (whole entry): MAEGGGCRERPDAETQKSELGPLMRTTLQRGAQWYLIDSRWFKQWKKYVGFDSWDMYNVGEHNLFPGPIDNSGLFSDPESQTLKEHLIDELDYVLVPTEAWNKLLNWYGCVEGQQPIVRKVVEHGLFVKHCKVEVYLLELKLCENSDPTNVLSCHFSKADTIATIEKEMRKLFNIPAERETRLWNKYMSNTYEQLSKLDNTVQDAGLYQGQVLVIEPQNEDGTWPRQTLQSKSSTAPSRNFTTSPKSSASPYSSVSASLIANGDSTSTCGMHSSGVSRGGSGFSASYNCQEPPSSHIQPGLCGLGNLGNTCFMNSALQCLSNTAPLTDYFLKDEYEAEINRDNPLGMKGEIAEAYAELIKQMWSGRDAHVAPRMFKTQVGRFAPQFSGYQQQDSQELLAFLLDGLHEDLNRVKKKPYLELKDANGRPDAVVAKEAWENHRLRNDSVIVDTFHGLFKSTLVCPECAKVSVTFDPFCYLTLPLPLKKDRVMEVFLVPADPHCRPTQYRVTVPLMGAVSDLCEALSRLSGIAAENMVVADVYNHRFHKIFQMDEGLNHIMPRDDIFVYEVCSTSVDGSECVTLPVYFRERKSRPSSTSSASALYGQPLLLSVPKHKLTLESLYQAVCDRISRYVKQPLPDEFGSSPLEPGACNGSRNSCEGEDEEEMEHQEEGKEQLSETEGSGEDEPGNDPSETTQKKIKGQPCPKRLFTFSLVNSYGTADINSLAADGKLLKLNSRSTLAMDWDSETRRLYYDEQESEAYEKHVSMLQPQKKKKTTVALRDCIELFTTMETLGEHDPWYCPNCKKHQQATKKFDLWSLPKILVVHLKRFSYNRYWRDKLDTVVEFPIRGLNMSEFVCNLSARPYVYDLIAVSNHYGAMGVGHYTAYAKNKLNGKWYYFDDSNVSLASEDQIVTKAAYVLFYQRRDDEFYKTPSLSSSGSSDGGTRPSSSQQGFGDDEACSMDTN
Method in brief: as §1

Measured: log2 ratio of Biotin-Ahx-Ub-VS probe labelling

O=C(CCl)NC1CCOc2ccccc21 (stereo not given)
inactive: USP34 -0.539 | USP36 -0.388 | USP38 -0.738 | USP39 -0.0973 | USP4 -0.674
